# Results: the supplement of paper PMC10498489
# In all, about 2,300 compounds went through this assay and about 330 (14%) showed activity.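 How the source made its calls: active = median modified Z-score above 1.96; inactive = 1.96 or below.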 These entries were drawn from the full list.
# Test system: HepG2 Srxn1-GFP reporter cells (+30 nM CDDO-Me)
# Test: Srxn1-GFP intensity median modified Z-score relative to plate median; higher = stronger NRF2 / oxidative stress reporter activation, active = hit call of the paper
# Settings: 10 µM; exposure time: 24h
# How it was run: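 Compound at 10 μM was applied with an NRF2 activator at 30 nM to HepG2 Srxn1-GFP BAC reporter cells for 24 h, in DMSO at no more than 0.1%, using three replicate 96-well plates seeded at 20,000 cells per well. Fixed, Hoechst-stained cells were imaged confocally and cytoplasmic GFP was scored for each cell, with images under 100 cells left out. The figure reported is the replicate median of the per-plate modified Z-score of GFP intensity. Scaling relied on 1.4826 × median absolute deviation.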
row,Structure (SMILES),Srxn1-GFP intensity median modified Z-score
1,O=C1c2cccc(O)c2C(=O)c2c(O)cccc21 [euspeclibcmpd3],19.4 (active)
2,COc1ccc(C(=O)O)c(O)c1OC [euspeclibcmpd1494],-0.416 (inactive)
3,C[C@@H]1CCC2[C@](C)(CO)[C@@H](O)CC[C@]2(C)[C@@]12CC[C@@](CO)(CCO)O2 (some centres undefined) [euspeclibcmpd1570],-0.216 (inactive)
4,O=C(O)c1cc(O)c2c(O)c3c(OC4OC(CO)C(O)C(O)C4O)cccc3c(-c3c4cc(C(=O)O)cc(O)c4c(O)c4c(OC5OC(CO)C(O)C(O)C5O)cccc34)c2c1 (centres undefined) [euspeclibcmpd1934],-0.281 (inactive)
5,Cc1noc(C)c1S(=O)(=O)N1CCN(C(=O)C2=COCCO2)CC1,1.2 (inactive)
6,CC(=O)S[C@@H]1C=C2CC(=O)CC[C@]2(C)[C@H]2CC[C@@]3(C)[C@@H](CC[C@@]34CCC(=O)O4)C12 (some centres undefined) [euspeclibcmpd269],-0.784 (inactive)
7,COc1ccc2c(c1)OCC(Cc1ccc(OC)c(O)c1)C2=O (centres undefined) [euspeclibcmpd1628],21.4 (active)
8,COC(=O)C1=C(C)N=C(C)C(C(=O)OCCN2CCN(C(c3ccccc3)c3ccccc3)CC2)C1c1cccc([N+](=O)[O-])c1 (centres undefined) [euspeclibcmpd869],5.13 (active)
9,N=C(N)N=c1[nH]c(CSCCC(=N)NS(N)(=O)=O)cs1 [euspeclibcmpd364],0.317 (inactive)
10,NCCS(=O)(=O)O [euspeclibcmpd625],-0.209 (inactive)
11,COc1ccc2c(c1)OCC(Cc1ccc(OC)c(OC(C)=O)c1)C2=O (centres undefined) [euspeclibcmpd1962],1.39 (inactive)
12,Nc1ccc(S(=O)(=O)N=c2cccc[nH]2)cc1 [euspeclibcmpd279],-0.029 (inactive)
13,CC(C)c1c(O)ccc2c1CCC1C(C)(C)CCC[C@]21C (some centres undefined) [euspeclibcmpd1572],8.09 (active)
14,COc1ccc2c(c1)c(CC(=O)OC/C=C/Cl)c(C)n2C(=O)c1ccc(Cl)cc1,0.367 (inactive)
15,COc1ccc(-c2cc(=O)c3c(OC)c(OC)c(OC)c(OC)c3o2)cc1 [euspeclibcmpd1464],6.78 (active)
16,C=CCCCCCCCCC(=O)O [euspeclibcmpd2049],0.331 (inactive)
17,Cc1csc(/C(C#N)=C\C=C\c2ccccc2[N+](=O)[O-])n1,35.4 (active)

row,Structure (SMILES),Srxn1-GFP intensity median modified Z-score
1,CCN1CCN(C(=O)NC(C(=O)NC2C(=O)N3C2SC(C)(C)[C@@H]3C(=O)O)c2ccccc2)C(=O)C1=O (some centres undefined) [euspeclibcmpd2069],0 (inactive)
2,C[N+]1(C)C2CC[C@H]1C[C@@H](OC(=O)C(O)c1ccccc1)C2 (some centres undefined) [euspeclibcmpd149],0.332 (inactive)
3,O=C1CCc2ccc(OCCCCN3CCN(c4cccc(Cl)c4Cl)CC3)cc2N1 [euspeclibcmpd879],0.292 (inactive)
4,COc1[nH]cnc(=NS(=O)(=O)c2ccc(N)cc2)c1OC [euspeclibcmpd917],-0.467 (inactive)
5,COc1cc2c(cc1OC)-c1c(oc3cc(O)cc(O)c3c1=O)CO2 [euspeclibcmpd2244],-0.157 (inactive)
6,N[C@@H](CC(=O)N1CCn2c(nnc2C(F)(F)F)C1)Cc1cc(F)c(F)cc1F [euspeclibcmpd2166],12.2 (active)
7,O=C(O)C1=C(CCO)O[C@@H]2CC(=O)N12 [euspeclibcmpd2294],0.746 (inactive)
8,CC(C)CCCC(C)C1CCC2C3CC[C@H]4CCCC[C@]4(C)C3CC[C@]12C (some centres undefined) [euspeclibcmpd1324],1.13 (inactive)
9,C=C1CC2C3=CC(C)=C4CC(=O)CC[C@]4(C)C3CC[C@]2(C)[C@@]1(OC(C)=O)C(C)=O (some centres undefined) [euspeclibcmpd860],1.04 (inactive)
10,COc1cc2occ(-c3ccc(OC)c(OC)c3OC)c(=O)c2cc1OC [euspeclibcmpd2240],0.129 (inactive)
11,CC(=O)C1(O)CCC2C3CC(C)=C4CC(=O)C=CC4(C)C3(F)C(O)CC21C (centres undefined) [euspeclibcmpd1970],-0.646 (inactive)
12,COc1ccc(-c2oc3cc(OC)c(OC)c(OC)c3c(=O)c2OC)cc1 [euspeclibcmpd1578],0.25 (inactive)
13,Nc1ccc(S(=O)(=O)c2ccc(N)cc2)cc1 [euspeclibcmpd82],0 (inactive)
14,O=C(N/N=C/c1ccc([N+](=O)[O-])o1)c1ccc(O)cc1 [euspeclibcmpd1226],0.949 (inactive)
15,COc1cc(/C=C/C(=O)N2CC=CCC2=O)cc(OC)c1OC [euspeclibcmpd1434],1.01 (inactive)
16,NC(=O)CCC(NC(=O)C(N)CO)C(=O)O (stereo not drawn) [euspeclibcmpd2427],-0.15 (inactive)
17,COc1ccc(-c2coc3cc(OC)ccc3c2=O)cc1 [euspeclibcmpd2413],-0.165 (inactive)
